Compound activity: PubChem BioAssay, several laboratories
Rv3671c protease: inhibitors of M. tuberculosis serine protease Rv3671c. 320,000 tested, 0.048% active. P9WHR9. inhibition, % at 5.96 µM; in the data active = inhibition above about 38%;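 note: extracellular domain of Rv3671c used as enzyme; 0% = enzyme with DMSO and 100% = no enzyme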
GDH-TPI counter: inhibits GDH-TPI coupling enzymes, artifact for Mtb FBA screen; inhibition, % at 4.8 µM; 360,000 tested, 1.2% active; GDH-TPI coupled enzyme counterscreen, NADH absorbance; in the data active = inhibition above about 30%;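 note: 0% = DMSO wells and 100% = wells lacking the enzyme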
Mtb FBA inh: inhibits M. tuberculosis FBA enzyme | 360,000 tested, 2.3% active | P9WQA3 | inhibition, % at 1 µM | purified M. tuberculosis FBA, fluorescence read-out; in the data active = inhibition above about 27%;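 note: 0% = vehicle and 100% = reference inhibitor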
Mtb UGM inh: inhibitors of M. tuberculosis UDP-galactopyranose mutase | purified UGM, fluorescence polarization probe displacement | inhibition, % at 10 µM | 320,000 tested, 0.06% active | P9WIQ1; in the data active = inhibition above about 10%, passing the limit was not always enough
Target sequence (P9WIQ1 whole entry, looked up): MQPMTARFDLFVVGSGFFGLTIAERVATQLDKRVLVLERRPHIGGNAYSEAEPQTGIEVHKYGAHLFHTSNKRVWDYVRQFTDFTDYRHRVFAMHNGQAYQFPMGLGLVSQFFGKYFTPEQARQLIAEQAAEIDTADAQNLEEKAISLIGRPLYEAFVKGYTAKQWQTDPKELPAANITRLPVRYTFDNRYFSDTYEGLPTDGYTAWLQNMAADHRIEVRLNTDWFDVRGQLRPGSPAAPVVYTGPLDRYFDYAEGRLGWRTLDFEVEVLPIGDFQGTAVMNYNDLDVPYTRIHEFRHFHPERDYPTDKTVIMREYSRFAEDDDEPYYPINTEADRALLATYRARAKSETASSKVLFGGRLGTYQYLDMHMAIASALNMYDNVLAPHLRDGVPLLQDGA
Numbers without * were called inactive; / = no result shown; + = active, no number. A selection: hits, their analogues and other compounds. The true share with any hit is near 3.5%.

SMILES | Rv3671c protease | GDH-TPI counter | Mtb FBA inh | Mtb UGM inh
COc1ccc(/C=C2\SC(=O)N(CCC(=O)N3CCCCC3CCO)C2=O)cc1 (stereo unspecified) | -5 | 40* | 0 | 0
CC(C)(CNC(=O)c1cccc(NS(=O)(=O)c2ccc(Br)cc2)c1)N1CCOCC1 | -9 | -2 | -1 | 1
COc1ccc(C(=O)Nc2cccc(/C=C(\CCC(=O)O)c3nc4ccccc4s3)c2)cc1 | -31 | 32* | 2 | -1
Cc1ccc(-c2nc(C#N)c(N3CCCCC3)o2)cc1 | 3 | 14 | 137* | -1
CCc1c(C)c2cc(Cl)c(O)c(CN3CCCC3)c2oc1=O | / | 8 | + | -1
COC(=O)c1c(N)n(Cc2ccc(OC)cc2)c2nc3ccccc3nc12 | 1 | 2 | 159* | -1
O=c1c2cc(N3CCOCC3)ccc2[nH]c(=S)n1CCCN1CCCCC1 | -7 | 31* | 4 | -1
O=C(CN1C(=O)CCC1=O)Nc1nc(-c2ccccn2)cs1 | -4 | -4 | 1 | 3
COc1cc(/C=N/NC(=O)c2cccc(NC(=O)c3ccccc3C)c2)ccc1O | 5 | 16 | -1 | -4
Nc1ncnc2c1ncn2[C@@H]1O[C@H](C(=O)N2CCN(c3ccc(Cl)cn3)CC2)[C@@H](O)[C@H]1O | / | / | 14 | /
Cc1cccc2cc(C#N)c(N3CCN(C)CC3)nc12 | -10 | -8 | 5 | 3
COc1ccc(Cl)cc1NC(=O)CCn1cnc2ccccc2c1=O | 3 | -4 | 49* | 1
COc1ccccc1-c1cnc(C(O)c2cccc(C)c2C)[nH]1 (stereo unspecified) | / | -7 | -1 | /
CCCCNC(=O)C1CCN(S(=O)(=O)c2c(C)noc2/C=C\c2ccc(OC)cc2)CC1 | -7 | 19 | 6 | 2
CC(C)OC(=O)CC(=O)c1sc2nc3c(cc2c1N)CN(C)CC3 | -2 | / | / | 16*
CCN1C=C(C(=O)OC)C(c2cccc(C)c2)C(C(=O)OC)=C1 | 1 | 17 | + | 1
NC(=S)N=Nc1c(O)[nH]c2ccc(F)cc12 | 3 | 28 | 0 | 3
N#CC1=C(N)SC2(CCCCC2)SC1c1ccccc1 (stereo unspecified) | 5 | 4 | 1 | 1
COc1ccc(NC(=O)C2CCN(S(=O)(=O)c3c(C)noc3/C=C/N(C)C)CC2)cc1 | -28 | 37* | -5 | -3
CC(C)[C@H](NC(N)=O)C(=O)Nc1ccc(F)c(Cl)c1 | 7 | 7 | 2 | -2
CCCOc1ccc2cc(-c3ccccn3)c(=O)oc2c1 | 9 | 14 | + | -2
CCOc1cccc2sc(=NC(=O)c3ccco3)n(CC(=O)OC)c12 | -13 | 81* | 9 | 1
CCCc1cc(=O)oc2c3c(cc(OCC(=O)N4CCC[C@H]4C(=O)O)c12)OC(C)(C)CC3 | -11 | 25 | + | -2
CCOC(=O)c1cc2ccc(OC)cc2oc1=O | 0 | 43* | + | 3
CC(C)Oc1cccc(C(=O)NC(=S)Nc2ccc(N3CCN(C)CC3)cc2)c1 | 0 | 5 | 85* | 1
SMILES | Rv3671c protease | GDH-TPI counter | Mtb FBA inh | Mtb UGM inh
O=C(COC(=O)/C=C/c1ccc(C(F)(F)F)cc1)NC1CCS(=O)(=O)C1 (stereo unspecified) | -1 | 3 | -1 | 5
COc1ccc(-c2cnc3c(NC=O)cc(-c4ccc(S(C)(=O)=O)cc4)cn23)cc1OC | / | 12 | 2 | /
N#C/C(=N\Nc1ccc(F)cc1)C(=N)N1CCCCCC1 | 7 | 7 | -4 | -3
Cc1ccc(-c2nn(-c3ccccc3)cc2C2CC(c3cccs3)=NN2C(=O)CCC(=O)O)cc1 (stereo unspecified) | -3 | 1 | 5 | 0
CC(=O)Nc1ccc(-c2ccnc3c2CC(C(=O)NCCC(F)(F)F)O3)cc1 (stereo unspecified) | / | 0 | 8 | /
O=C(O)C1C2CC(C(Br)C2Br)C1C(=O)O (stereo unspecified) | / | 5 | -2 | /
Cc1ccsc1/C=C/c1ccc2cccc(O)c2n1 | 4 | 8 | -2 | -1
COC(=O)c1nccc2c1[nH]c1ccccc12 | 4 | -1 | 1 | 2
CCN(CC)CCCNc1oc(-c2ccc(OC)c(OC)c2)nc1C#N | -2 | 17 | 164* | 0
C=CCn1c(N)c(C(=O)Nc2ccccc2)c2nc3ccccc3nc21 | -7 | 5 | 10 | -1
O=C(O)c1ccc(N(c2ccccc2)c2ccccc2)cc1 | 4 | 15 | + | 0
CCOP(=O)(OCC)c1nc(-c2cccc3ccccc23)oc1N1CCOCC1 | -2 | 15 | + | -1
COc1cccc2[nH]c3c(N4CCC5(CC4)OCCO5)ncnc3c12 | -4 | 12 | 149* | 3
